# Bioassay records: PubChem, National Center for Advancing Translational Sciences (NCATS)
# Pf growth 96h = P. falciparum growth inhibition at 96 hour, primary screen for plastid delayed-death inhibitors. P. falciparum luciferase reporter growth, 96 h. Potency, µM (top dose mostly 28.7 µM), actives largely listed as inhibitors. actives 6.9% (n = 320,000). AID 504834
#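 Infected RBCs, 2% Hct / 0.05% parasitemia final; luciferase-reporter P. falciparum; cpd 96 h, 37 C, 5% CO2; luciferase detection reagent; luminescence.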
# AMA1-RON2 inh = disrupts binding of P. falciparum AMA1 to RON2 | AlphaScreen AMA1-biotinylated RON2 peptide binding | Potency, µM (doses to about 58.2 µM), actives largely listed as inhibitors | actives 0.2% (n = 360,000) | AID 720542; further: nearly all actives have a fitted effect of over 45% in size
#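 AMA1 (3D7) with his tag at 25 nM final met compounds first, then biotinylated RON2 peptide at 25 nM; detection used donor plus acceptor beads, 10 µg/mL apiece, read by AlphaScreen after 30 min at room temperature.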
# Pf growth 48h = inhibits P. falciparum growth in the first generation, 48 h | P. falciparum luciferase growth in erythrocytes, 48 h | Potency, µM (titrated, usually from 28.7 µM), most hits filed as inhibitors | actives 5.9% (n = 310,000) | AID 504832
#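 Luminescence readout; reporter = integrated firefly luciferase in P. falciparum. RBC culture at 2% hematocrit, 0.1% parasitemia final, 37 C/5% CO2; decreased signal taken as growth inhibition.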
# HCV inhibitor = inhibitors of hepatitis C virus infection. AID 651820. Huh7.5.1 HCVcc-Cre infection, luciferase reporter, 44 h. Potency, µM (series often up to 41.8 µM), hits mostly inhibitors. actives 3.4% (n = 340,000)
#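 Compounds are dispensed onto cells plated 4 h earlier at 1,000 per well, with HCVcc-Cre virus (about 0.5 moi) added next. Following 44 h of culture, luminescent signal is measured for 15 sec after 15 min with substrate at room temperature.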
# SARS PLpro yeast = inhibitors of SARS-CoV papain-like protease in yeast; S. cerevisiae expressing SARS-CoV PLpro, growth rescue; Potency, µM (titrated, usually from 32.9 µM), usual class: activators; actives 0.19% (n = 330,000); AID 485353; calls by dose curve; further: nearly all actives have a fitted effect of over 55% in size
# NS1 function inh = blocks influenza NS1 protein function. Potency, µM (highest dose often 46.1 µM). actives 0.4% (n = 270,000). AID 2326; calls by dose curve; further: actives are rising curves; nearly all actives have a fitted effect of over 50% in size
#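 Read-out: OD600 growth recovery of NS1-expressing budding yeast. Cells grown overnight at 30C in -URA glucose medium, washed, resuspended and diluted 1:100 in 2% galactose assay medium, pH 6.0. Same strain lacking NS1 served as positive control.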
# Hits are given with their value; - = inactive; ? = inconclusive; . = no result shown; [ ] = remark or other dose. Rows were chosen to be rich in hits. Some 12% of all compounds tested hit in one or more screens of this group. Unless noted, the call rests on the fitted dose curve; in most records, active means well fitted curve in the direction sought with a large enough effect; inconclusive means small, poorly fitted or top-dose-only effect, or another doubt; inactive means no such curve, though single readings can be large; an effect the other way counts as inactive or inconclusive.
SMILES,Pf growth 96h,AMA1-RON2 inh,Pf growth 48h,HCV inhibitor,SARS PLpro yeast,NS1 function inh
Cc1ccc(S(=O)(=O)N(CC(=O)N2CCc3ccccc3C2)c2ccc(Cl)c(Cl)c2)cc1,?,-,10µM,-,-,?
Cc1cc(C)c(NC(=O)CN2C(=O)NC3(CCCCC3)C2=O)c(Cl)c1,13µM,-,-,-,-,-
COCCCNC(=O)c1ccc(Cn2c(=O)c3ccccc3n(Cc3cc(C)ccc3C)c2=O)cc1,.,?,13µM,?,-,-
CC(C)[C@H](NC(N)=O)C(=O)Nc1ccc(F)c(Cl)c1,-,-,-,-,-,.
O=C(NC(Cc1ccccc1)C(=O)N1CCCCC1)c1ccccc1 (centres undefined),-,-,-,-,-,.
CCN(CC)C(=S)NC(=O)c1ccc(OC)c(Br)c1,-,-,?,-,-,-
C#CCOCCOCCOCCNc1nc(N2CCN(C(=O)[C@H]([C@@H](C)CC)n3cc([C@@H](N)CC(C)C)nn3)CC2)nc(N2CCN(C(=O)[C@H](Cc3cc4ccccc4[nH]3)n3cc([C@@H](N)CC(C)C)nn3)CC2)n1,3.3µM,.,10µM,.,-,-
CCN1CCN(C(=O)CNC(=O)c2nn(-c3ccc(OC)cc3)c(=O)c3ccccc23)CC1,1.5µM,-,-,-,-,-
O=C(CCCN1C(=O)NC2(CCCC2)C1=O)Nc1ccc(F)cc1,-,-,?,-,-,.
CC(=O)N1CCN(c2ccccc2NC(=O)Cc2ccc(Cl)cc2)CC1,?,-,?,-,-,.
O=C(O)c1ccc(COc2ccc3ccccc3c2/C=C2/NC(=O)N(c3ccccc3)C2=O)cc1,?,-,5.9µM,-,-,?
CCCCn1c(CCc2ccccc2)nc2cc3[nH]c(=O)c(C(C)C)nc3cc21,2.6µM,-,3.7µM,?,-,?
CCC(C)(C(=O)NC1CCCC1)N(Cc1cccs1)C(=O)c1ccccn1 (centres undefined),2.9µM,-,-,?,-,.
CCc1ccc(C(C)NC(=S)NC2CCCCC2)cc1 (centres undefined),-,-,?,?,?,-
O=C(COC(=O)COc1ccc(Br)cc1)NNC(=O)c1ccccc1,.,-,.,-,-,.
Cc1noc(C)c1S(=O)(=O)Nc1ccccc1N1CCOCC1,?,-,-,-,-,-
CCN(CC(=O)Nc1c(F)cccc1F)C(=O)Cn1c(=O)cnc2ccccc21,-,-,-,-,-,.
O=C(NC1CCCC1)C(c1ccncc1)N(C(=O)c1csnn1)c1ccccc1 (centres undefined),5.9µM,-,-,-,-,-
CC(=O)N(CCCc1ccc(C(C)(C)C)cc1)CCCN(C)C,-,-,?,7.9µM,-,-
Cc1ccc(C(=O)Nc2ncccc2C)cc1S(=O)(=O)N1CCCCC1,-,-,?,-,-,.
CCOC(=O)c1c(S(=O)(=O)Nc2ccc(C)c(F)c2)c(C)n(C)c1C,9.28µM,-,-,-,-,-
Cc1cc(OCC(=O)Nc2ccc(S(=O)(=O)N3CCN(C)CC3)cc2)cc(C)c1Cl,-,-,?,11µM,-,-
Cc1occc1-c1nnc(SCC(=O)N2c3ccccc3CCc3ccccc32)n1C,.,-,7.4µM,-,-,-
CCn1c(Cc2ccccc2)nnc1SCC(=O)N1CCCC1=O,-,-,-,.,-,-
CC(=O)c1ccccc1OCCOc1ccccc1C(C)=O,?,-,?,-,-,-
SMILES,Pf growth 96h,AMA1-RON2 inh,Pf growth 48h,HCV inhibitor,SARS PLpro yeast,NS1 function inh
C=CCN(CC=C)C(=O)C(=O)c1ccn(-c2c(C)csc2C(=O)OC)c1,?,-,?,-,-,-
C=CCN1C(=O)/C(=C\c2ccc(Cl)cc2)N=C1SCC(=O)NC1CCCCC1,-,-,.,-,-,-
CN(C(=O)c1cccc(NC(=O)Cc2ccc(NC(=O)C3CCN(S(=O)(=O)c4cccc([N+](=O)[O-])c4)CC3)cc2)c1)C1CCC1,.,-,.,?,.,.
Nc1cc2c(cc1Br)-c1ccc(F)cc1C2O (centres undefined),.,-,.,-,.,.
COc1ccccc1-c1sc2ccccc2c1-c1ccc(O)cc1,.,-,.,5.6µM,-,.
CC(C)N(Cc1cnn(C)c1)Cc1nc(COc2ccccc2)no1,-,-,-,-,-,-
CCCN(CCC)CCNC(=O)Cn1cc2c(n1)-c1c(oc(C(=O)N3CCCC3)c1C)CC2,.,-,.,.,.,.
CS(=O)(=O)N1CCN(c2nnc(-c3ccccc3)c3ccccc23)CC1,-,-,-,-,-,-
O=C(CSc1nncn1-c1ccccc1)N1CCCC1,-,-,-,-,-,-
Cc1ccc(/C=C2/C(=O)C3(C)CCC2C3(C)C)cc1 (centres undefined),-,.,-,.,.,.
Cc1ccc(C)c(OCc2cc(C(=O)NC3CCOC(C)(C)C3)no2)c1 (centres undefined),10µM,-,-,.,-,-
O=C(Oc1ccc2ccccc2c1Cl)N1CCCCCC1,3.3µM,-,-,-,-,-
COc1ccc(C2=NC(=O)/C(=C\c3cc(OC)c(OC)c(OC)c3)O2)cc1,0.928µM,-,-,-,-,-
CCN1CCN(c2ccc(S(=O)(=O)N3CCCCC3)cc2NC(=O)c2cc3ccccc3o2)CC1,2.1µM,-,4.1µM,?,-,.
O=C(c1ccc2c(c1)N(Cc1ccc(F)cc1)CCS2)N1CCOCC1,10.4µM,-,-,-,-,-
Cn1c(=O)[nH]c(=O)c2c1nc(N1CCCCCC1)n2CCOc1ccccc1,-,-,-,-,-,-
COc1ccc(OC)c(NC(=O)C(C)OC(=O)c2cc3ccccc3[nH]2)c1 (centres undefined),.,-,.,11µM,.,.
O=[N+]([O-])c1ccc(N2CCN(c3ccccn3)CC2)c(Cl)c1,?,?,?,-,-,-
O=S(=O)(c1ccccc1)c1cnn(-c2ccccc2)c1-c1ccc(Cl)cc1,2.9µM,-,12µM,?,-,-
